Laboratory results from article PMC7862700, “An all-to-all approach to the identification of sequence-specific readers for epigenetic DNA modifications on cytosine”.

Columns and labels:
Assay in all cases: DAPPL (digital affinity profiling via proximity ligation, sequencing); 10 mM Tris-HCl pH 7.5, 50 mM NaCl, 1 mM DTT, 4% glycerol, room temperature, 30 min; GST-TFs on glutathione beads, 16-mer random dsDNA library, 0.1% formaldehyde crosslink after washing; high values mean tight binding
Settings in all cases: protein: recombinant; tags: N-terminal GST; dsDNA, one strand shown
[1] = biological target: T1, ELK1 (Homo sapiens, UniProt P19419 1-428)
T1 sequence: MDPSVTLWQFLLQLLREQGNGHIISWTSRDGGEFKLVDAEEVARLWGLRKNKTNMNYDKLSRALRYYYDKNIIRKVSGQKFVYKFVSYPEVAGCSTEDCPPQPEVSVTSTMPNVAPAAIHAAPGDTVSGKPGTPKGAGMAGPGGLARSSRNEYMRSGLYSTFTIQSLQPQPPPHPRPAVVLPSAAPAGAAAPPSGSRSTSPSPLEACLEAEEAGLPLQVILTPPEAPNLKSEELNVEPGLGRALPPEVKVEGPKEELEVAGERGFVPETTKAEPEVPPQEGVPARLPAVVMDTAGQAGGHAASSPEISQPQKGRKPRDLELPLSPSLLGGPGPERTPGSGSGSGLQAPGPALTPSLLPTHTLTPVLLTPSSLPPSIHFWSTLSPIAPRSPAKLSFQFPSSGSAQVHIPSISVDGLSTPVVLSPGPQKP
In short: (§1)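 Pools were built from human transcription factors expressed in yeast as GST fusions, captured on glutathione beads and DNA-barcoded, along with a tag-only sample. Incubation with 200 nmole of a 16-mer random double-stranded DNA library lasted 30 min at room temperature in Tris/NaCl/DTT/glycerol buffer, and was followed by washing, 0.1% formaldehyde crosslinking, proximity ligation, PCR amplification and Illumina NextSeq500 sequencing. Binding signal is the quotient of each hexamer's read frequency for a factor and its frequency for the tag-only sample.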

[2] = biological target: T2, GABPA (Homo sapiens, UniProt Q06546 1-454)
T2 sequence: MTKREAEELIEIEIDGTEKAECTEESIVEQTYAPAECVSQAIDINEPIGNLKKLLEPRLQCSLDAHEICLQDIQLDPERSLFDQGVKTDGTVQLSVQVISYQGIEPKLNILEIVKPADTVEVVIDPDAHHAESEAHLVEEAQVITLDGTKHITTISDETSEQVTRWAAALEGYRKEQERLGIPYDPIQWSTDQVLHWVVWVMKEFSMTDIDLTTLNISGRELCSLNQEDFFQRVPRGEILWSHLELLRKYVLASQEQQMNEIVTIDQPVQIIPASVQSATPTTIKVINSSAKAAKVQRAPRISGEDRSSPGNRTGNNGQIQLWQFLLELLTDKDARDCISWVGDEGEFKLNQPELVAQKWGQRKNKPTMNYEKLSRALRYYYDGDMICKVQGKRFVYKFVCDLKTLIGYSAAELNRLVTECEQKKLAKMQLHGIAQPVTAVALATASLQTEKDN
In short: as §1

[3] = biological target: T3, ERG (Homo sapiens, UniProt P11308 1-479)
T3 sequence: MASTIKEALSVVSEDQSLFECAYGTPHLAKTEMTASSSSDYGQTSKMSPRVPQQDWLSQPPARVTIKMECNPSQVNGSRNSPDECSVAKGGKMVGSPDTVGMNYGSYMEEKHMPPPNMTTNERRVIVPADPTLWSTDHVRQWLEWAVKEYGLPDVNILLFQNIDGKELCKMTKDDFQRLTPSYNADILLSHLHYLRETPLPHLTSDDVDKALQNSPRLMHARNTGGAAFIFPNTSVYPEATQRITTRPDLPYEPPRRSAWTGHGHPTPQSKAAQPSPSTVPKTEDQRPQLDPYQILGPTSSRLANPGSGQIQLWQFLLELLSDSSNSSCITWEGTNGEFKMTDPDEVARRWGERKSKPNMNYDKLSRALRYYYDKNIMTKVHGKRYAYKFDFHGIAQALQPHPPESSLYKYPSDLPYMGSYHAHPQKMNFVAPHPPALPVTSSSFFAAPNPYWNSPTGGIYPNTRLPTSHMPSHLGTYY
In short: as §1

[4] = biological target: ELF1 (Homo sapiens, UniProt P32519 1-619)
ELF1, sequence (P32519 whole entry): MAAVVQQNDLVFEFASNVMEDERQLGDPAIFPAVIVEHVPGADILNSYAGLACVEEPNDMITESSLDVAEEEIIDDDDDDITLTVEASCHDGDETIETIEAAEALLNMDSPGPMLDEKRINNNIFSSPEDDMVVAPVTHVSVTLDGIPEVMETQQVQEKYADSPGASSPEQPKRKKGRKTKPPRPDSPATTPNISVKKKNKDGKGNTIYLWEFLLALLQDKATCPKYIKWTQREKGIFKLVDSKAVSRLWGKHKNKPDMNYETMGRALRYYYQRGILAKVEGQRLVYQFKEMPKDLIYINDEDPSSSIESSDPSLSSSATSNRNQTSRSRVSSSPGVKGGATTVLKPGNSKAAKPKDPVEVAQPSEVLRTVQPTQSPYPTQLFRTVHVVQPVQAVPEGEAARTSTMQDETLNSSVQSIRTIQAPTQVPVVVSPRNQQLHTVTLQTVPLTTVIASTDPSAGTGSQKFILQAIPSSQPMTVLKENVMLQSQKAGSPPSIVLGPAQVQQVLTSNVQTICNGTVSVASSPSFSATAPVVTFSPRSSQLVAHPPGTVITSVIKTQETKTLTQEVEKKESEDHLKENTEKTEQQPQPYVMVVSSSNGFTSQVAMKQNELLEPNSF
In short: as §1

[5] = biological target: SPIB (Homo sapiens, UniProt Q01892 1-262)
SPIB, sequence (Q01892 whole entry): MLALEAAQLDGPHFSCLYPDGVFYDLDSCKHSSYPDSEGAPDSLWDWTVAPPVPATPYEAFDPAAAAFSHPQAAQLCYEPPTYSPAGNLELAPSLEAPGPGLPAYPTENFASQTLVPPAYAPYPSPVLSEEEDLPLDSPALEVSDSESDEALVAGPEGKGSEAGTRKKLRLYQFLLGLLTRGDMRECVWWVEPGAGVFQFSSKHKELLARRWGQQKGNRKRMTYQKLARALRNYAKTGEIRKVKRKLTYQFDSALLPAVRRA
In short: as §1

[6] = biological target: T4, FEV (Homo sapiens, UniProt Q99581 1-238)
T4 sequence: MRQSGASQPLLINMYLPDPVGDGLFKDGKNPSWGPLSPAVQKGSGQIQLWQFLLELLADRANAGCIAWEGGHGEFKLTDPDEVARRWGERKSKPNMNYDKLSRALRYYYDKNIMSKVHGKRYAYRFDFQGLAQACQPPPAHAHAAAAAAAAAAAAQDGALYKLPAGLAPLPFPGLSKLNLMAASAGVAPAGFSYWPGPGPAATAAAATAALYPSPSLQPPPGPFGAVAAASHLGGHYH
In short: as §1

[7] = biological target: ETV5 (Homo sapiens, UniProt P41161 1-510)
ETV5, sequence (P41161 whole entry): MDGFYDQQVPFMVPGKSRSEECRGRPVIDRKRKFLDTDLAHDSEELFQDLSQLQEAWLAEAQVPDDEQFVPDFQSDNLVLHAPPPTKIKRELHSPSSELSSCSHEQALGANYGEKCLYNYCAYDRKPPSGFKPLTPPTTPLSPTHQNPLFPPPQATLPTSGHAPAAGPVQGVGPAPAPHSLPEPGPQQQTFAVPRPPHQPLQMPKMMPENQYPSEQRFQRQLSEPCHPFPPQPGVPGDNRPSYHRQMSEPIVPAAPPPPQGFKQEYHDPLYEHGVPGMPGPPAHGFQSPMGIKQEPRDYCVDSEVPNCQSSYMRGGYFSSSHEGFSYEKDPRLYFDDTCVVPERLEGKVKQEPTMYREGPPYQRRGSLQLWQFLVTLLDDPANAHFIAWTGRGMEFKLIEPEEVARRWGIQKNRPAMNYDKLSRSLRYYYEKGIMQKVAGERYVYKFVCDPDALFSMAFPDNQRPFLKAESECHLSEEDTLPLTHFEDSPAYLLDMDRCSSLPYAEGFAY
In short: as §1

[8] = biological target: ELF4 (Homo sapiens, UniProt Q99607 1-663)
ELF4, sequence (Q99607 whole entry): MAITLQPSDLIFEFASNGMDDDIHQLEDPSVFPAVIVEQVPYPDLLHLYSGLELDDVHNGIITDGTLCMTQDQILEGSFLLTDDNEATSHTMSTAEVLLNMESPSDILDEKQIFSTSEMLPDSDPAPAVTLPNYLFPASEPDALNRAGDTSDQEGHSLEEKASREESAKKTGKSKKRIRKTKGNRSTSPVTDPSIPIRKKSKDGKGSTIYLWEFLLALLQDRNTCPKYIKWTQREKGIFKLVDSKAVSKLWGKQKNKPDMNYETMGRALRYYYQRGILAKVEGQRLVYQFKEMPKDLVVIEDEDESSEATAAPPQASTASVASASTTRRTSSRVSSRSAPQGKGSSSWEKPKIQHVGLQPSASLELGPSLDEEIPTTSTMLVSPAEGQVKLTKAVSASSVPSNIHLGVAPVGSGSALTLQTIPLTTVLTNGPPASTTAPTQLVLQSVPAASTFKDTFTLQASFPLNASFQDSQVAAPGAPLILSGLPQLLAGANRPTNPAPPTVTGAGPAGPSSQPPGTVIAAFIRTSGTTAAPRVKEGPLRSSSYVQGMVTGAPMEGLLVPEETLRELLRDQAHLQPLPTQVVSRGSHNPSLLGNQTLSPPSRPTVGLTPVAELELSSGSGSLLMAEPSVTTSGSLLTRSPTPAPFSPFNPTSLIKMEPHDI
In short: as §1

[9] = biological target: T5, ELK4 (Homo sapiens, UniProt P28324-2 1-405)
T5 sequence: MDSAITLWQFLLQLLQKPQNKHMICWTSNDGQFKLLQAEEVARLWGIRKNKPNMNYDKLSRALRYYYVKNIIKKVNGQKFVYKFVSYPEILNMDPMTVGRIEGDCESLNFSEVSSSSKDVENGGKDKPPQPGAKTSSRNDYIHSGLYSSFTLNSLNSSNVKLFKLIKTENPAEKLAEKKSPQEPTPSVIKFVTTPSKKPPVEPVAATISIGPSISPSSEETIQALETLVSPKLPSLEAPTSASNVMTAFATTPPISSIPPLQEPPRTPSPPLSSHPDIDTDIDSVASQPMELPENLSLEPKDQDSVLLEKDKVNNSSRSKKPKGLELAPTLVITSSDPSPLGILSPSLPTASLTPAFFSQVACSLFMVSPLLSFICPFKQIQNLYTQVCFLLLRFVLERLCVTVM
In short: as §1

[10] = biological target: T6, ETV2 (Homo sapiens, UniProt O00321 1-342)
T6 sequence: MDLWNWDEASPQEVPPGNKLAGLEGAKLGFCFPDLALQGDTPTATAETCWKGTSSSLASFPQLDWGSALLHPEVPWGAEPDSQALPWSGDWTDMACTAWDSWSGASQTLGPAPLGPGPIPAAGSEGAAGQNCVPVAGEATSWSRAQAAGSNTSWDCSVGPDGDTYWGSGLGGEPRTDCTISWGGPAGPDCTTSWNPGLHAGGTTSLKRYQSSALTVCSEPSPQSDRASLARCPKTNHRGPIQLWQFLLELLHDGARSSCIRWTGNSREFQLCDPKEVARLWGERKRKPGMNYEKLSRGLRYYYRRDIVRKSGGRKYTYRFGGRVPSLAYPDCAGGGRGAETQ
In short: as §1

[11] = biological target: T7, ELF3 (Homo sapiens, UniProt P78545 1-371)
T7 sequence: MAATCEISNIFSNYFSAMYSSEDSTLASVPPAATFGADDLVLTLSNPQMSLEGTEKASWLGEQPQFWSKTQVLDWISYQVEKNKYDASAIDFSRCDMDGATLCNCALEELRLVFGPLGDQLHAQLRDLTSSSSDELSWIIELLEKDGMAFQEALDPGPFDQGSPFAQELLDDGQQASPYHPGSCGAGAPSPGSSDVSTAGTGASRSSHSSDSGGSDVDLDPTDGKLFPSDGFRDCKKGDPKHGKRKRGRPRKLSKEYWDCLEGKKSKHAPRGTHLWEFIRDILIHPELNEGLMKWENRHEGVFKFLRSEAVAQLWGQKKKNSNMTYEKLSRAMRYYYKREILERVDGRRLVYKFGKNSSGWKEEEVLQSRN
In short: as §1

[12] = biological target: ETV1 (Homo sapiens, UniProt P50549 1-477)
ETV1, sequence (P50549 whole entry): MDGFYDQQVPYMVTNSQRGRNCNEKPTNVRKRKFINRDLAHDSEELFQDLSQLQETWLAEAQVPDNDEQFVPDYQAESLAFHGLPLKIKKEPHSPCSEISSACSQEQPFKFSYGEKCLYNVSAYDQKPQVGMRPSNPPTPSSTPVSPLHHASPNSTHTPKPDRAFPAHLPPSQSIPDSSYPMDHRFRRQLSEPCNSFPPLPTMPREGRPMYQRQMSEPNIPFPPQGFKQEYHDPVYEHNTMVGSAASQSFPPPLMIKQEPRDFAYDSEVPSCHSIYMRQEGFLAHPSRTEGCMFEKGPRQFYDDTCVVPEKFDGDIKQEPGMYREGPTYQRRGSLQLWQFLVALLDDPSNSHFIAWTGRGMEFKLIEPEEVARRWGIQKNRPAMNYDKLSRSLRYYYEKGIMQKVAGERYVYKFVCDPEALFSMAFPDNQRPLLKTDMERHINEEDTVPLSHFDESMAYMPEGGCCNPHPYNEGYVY
In short: as §1

[13] = biological target: T8, ETV3L (Homo sapiens, UniProt Q6ZN32 1-361)
T8 sequence: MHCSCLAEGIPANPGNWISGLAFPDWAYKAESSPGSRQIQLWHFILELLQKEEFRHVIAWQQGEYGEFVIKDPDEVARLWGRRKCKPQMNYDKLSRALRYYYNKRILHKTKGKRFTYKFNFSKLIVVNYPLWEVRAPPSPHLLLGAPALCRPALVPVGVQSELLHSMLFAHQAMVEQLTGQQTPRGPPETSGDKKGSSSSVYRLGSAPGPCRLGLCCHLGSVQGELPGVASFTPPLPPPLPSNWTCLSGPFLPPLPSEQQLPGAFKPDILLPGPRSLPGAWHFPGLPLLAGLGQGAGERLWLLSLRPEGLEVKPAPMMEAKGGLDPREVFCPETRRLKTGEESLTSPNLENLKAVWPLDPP
In short: as §1

[14] = biological target: T9, ETS2 (Homo sapiens, UniProt P15036 1-469)
T9 sequence: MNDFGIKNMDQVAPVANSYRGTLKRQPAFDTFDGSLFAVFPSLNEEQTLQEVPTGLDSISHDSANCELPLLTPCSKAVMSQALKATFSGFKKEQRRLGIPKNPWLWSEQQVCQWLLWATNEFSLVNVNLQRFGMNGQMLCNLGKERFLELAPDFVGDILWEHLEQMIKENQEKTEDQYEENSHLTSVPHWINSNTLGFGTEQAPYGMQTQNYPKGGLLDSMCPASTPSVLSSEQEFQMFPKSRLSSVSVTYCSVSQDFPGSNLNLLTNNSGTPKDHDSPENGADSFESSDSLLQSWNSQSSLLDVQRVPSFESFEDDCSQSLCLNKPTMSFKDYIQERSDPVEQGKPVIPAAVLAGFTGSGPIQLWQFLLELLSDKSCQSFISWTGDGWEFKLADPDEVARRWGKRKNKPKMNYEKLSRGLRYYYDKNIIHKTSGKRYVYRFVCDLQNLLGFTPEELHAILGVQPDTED
In short: as §1

[15] = biological target: T10, SPDEF (Homo sapiens, UniProt O95238 1-335)
T10 sequence: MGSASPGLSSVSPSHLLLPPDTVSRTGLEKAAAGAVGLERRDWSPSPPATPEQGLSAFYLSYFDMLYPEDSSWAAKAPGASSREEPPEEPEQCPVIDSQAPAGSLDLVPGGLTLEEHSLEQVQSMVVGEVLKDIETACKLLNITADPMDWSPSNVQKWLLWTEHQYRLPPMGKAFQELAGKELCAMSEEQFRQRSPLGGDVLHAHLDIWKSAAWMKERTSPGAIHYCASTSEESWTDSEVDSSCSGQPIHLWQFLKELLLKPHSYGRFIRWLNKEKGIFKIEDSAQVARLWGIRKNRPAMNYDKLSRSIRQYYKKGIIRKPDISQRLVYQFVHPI
In short: as §1

[16] = biological target: T11, ETV7 (Homo sapiens, UniProt Q9Y603 1-341)
T11 sequence: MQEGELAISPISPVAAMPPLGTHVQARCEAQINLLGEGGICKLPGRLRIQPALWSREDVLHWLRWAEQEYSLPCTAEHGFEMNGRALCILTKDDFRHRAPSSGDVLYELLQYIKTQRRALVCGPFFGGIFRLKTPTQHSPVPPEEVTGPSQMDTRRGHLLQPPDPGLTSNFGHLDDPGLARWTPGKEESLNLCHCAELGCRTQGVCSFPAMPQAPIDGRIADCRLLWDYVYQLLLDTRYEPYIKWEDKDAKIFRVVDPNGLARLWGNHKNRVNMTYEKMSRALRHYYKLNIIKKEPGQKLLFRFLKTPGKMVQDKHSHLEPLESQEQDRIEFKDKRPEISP
In short: as §1

[17] = biological target: T12, ETV3 (Homo sapiens, UniProt P41162-2 1-143)
T12 sequence: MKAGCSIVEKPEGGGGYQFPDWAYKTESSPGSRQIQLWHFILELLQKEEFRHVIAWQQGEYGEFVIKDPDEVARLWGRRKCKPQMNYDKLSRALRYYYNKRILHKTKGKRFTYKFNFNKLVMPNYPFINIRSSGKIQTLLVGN
In short: as §1

[18] = biological target: ETV6 (Homo sapiens, UniProt P41212 1-452)
ETV6, sequence (P41212 whole entry): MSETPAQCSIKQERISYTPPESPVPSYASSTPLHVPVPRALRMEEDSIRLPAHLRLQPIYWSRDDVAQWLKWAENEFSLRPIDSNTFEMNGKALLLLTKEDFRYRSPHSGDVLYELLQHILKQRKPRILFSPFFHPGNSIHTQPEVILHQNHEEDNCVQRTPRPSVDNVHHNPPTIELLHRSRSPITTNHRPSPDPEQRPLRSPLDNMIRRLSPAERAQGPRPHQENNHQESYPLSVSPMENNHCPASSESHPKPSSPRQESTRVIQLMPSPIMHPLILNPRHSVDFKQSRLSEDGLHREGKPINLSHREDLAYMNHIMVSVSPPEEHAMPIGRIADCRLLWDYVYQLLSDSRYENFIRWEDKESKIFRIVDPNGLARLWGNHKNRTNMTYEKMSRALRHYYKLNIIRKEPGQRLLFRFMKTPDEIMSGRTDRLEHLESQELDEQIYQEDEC
In short: as §1

GGTATC was tested. Which binding signal [1] did it give?
The binding signal was 1.07 fold enrichment (6-mer frequency, TF over GST control).

And the binding signal [2]?
Its binding signal is 1.06 fold enrichment (6-mer frequency, TF over GST control).

And the binding signal [3]?
Its binding signal is 1.07 fold enrichment (6-mer frequency, TF over GST control).

And the binding signal [4]?
Its binding signal is 1.09 fold enrichment (6-mer frequency, TF over GST control).

What about the binding signal [5] of the same sequence?
Its binding signal is 1.04 fold enrichment (6-mer frequency, TF over GST control).

What about the binding signal [6] of the same sequence?
The binding signal was 1.06 fold enrichment (6-mer frequency, TF over GST control).

What about the binding signal [7] of the same sequence?
The binding signal was 1.06 fold enrichment (6-mer frequency, TF over GST control).

What about the binding signal [8] of the same sequence?
The binding signal was 1.08 fold enrichment (6-mer frequency, TF over GST control).

And the binding signal [9]?
The binding signal was 1.13 fold enrichment (6-mer frequency, TF over GST control).

And the binding signal [10]?
Its binding signal is 1.23 fold enrichment (6-mer frequency, TF over GST control).

And the binding signal [11]?
The binding signal was 1.23 fold enrichment (6-mer frequency, TF over GST control).

And the binding signal [12]?
The binding signal was 1.1 fold enrichment (6-mer frequency, TF over GST control).

And the binding signal [13]?
The binding signal was 1.02 fold enrichment (6-mer frequency, TF over GST control).

And the binding signal [14]?
The binding signal was 1.01 fold enrichment (6-mer frequency, TF over GST control).

What about the binding signal [15] of the same sequence?
Its binding signal is 1.33 fold enrichment (6-mer frequency, TF over GST control).

What about the binding signal [16] of the same sequence?
Its binding signal is 1.06 fold enrichment (6-mer frequency, TF over GST control).

What about the binding signal [17] of the same sequence?
The binding signal was 1.04 fold enrichment (6-mer frequency, TF over GST control).

What about the binding signal [18] of the same sequence?
Its binding signal is 1.03 fold enrichment (6-mer frequency, TF over GST control).
